Data published in PubChem BioAssay AID1210 (NMMLSC, 2008).
Active and inactive are the calls of the source.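 The calls were made as follows: active = blocks over 70% of labeled estradiol binding at 10 µM, or over a set limit at 100 nM; inactive = the rest.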

Target: Estrogen receptor beta (Homo sapiens) (UniProt Q92731)
Assay: ERbeta ligand binders by competition, primary screen, cell-based, Cos7 ERbeta-GFP, flow cytometry (AID 1210);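 also: 0% = DMSO vehicle wells and 100% = complete loss of labeled estradiol signal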
Details: fluorescent estrogen binding, stronger effect = higher value
[1] = ligand binding inhibition, at 0.1 µM

Sequence of Estrogen receptor beta (Homo sapiens) (Q92731 whole entry, looked up): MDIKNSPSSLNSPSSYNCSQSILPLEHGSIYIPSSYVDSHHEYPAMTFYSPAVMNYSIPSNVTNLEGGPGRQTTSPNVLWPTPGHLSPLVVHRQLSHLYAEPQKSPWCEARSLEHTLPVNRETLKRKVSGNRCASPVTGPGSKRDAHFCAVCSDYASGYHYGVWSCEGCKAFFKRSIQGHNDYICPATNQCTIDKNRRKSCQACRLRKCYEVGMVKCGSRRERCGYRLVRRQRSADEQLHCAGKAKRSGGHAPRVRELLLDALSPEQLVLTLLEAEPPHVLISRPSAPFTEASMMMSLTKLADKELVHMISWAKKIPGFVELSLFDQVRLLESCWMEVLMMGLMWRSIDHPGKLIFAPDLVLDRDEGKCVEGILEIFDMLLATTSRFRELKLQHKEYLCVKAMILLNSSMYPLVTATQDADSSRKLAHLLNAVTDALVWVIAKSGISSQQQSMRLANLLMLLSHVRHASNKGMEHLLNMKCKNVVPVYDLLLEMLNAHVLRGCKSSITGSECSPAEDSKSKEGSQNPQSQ

Row | SMILES | inhibition (at 10 µM) | inhibition [1]
1 | Nc1ccc(/C=C/C(=O)c2ccco2)cc1 | 0% (inactive) | 37%
2 | CCSc1nnc(NC(=O)C2Cc3ccccc3CN2C(=O)c2ccco2)s1 (stereo not given) | 45% (inactive) | 34%
3 | Cc1cc(C(=O)Nc2sc3c(c2C#N)CCC3)no1 | 46% (inactive) | 23%
4 | COCc1cc(=O)n2c(-c3ccc(C)cc3)n[nH]c2n1 | 12% (inactive) | 39%
5 | Clc1ccc2c(c1)[C@H]1OCC[C@H]1[C@@H](c1ccco1)N2 | 0% (inactive) | 4%
6 | O=C(Nc1ccc2oc(-c3ccc4ccccc4c3)nc2c1)c1cccs1 | 42% (inactive) | 36%
7 | COc1ccc(-c2nnc(SCC(=O)/C(C#N)=C(\C)N)o2)cc1 | 36% (inactive) | 13%
8 | O=C(Nc1ccc2c(c1)nc1n2CCSC1)c1ccco1 | 57% (inactive) | 31%
9 | CN1CCC(=NNC(=O)c2cn(-c3ccccc3)nc2-c2ccccc2)CC1 | 32% (inactive) | 6%
10 | CC1(C)CC(=O)C2=C(C1)OC(c1ccc(O)cc1)C(C#N)=C2N (stereo not given) | 47% (inactive) | 49%
11 | CC1(C)CCCN(C(=O)c2coc(=O)c(Br)c2)C1 | 49% (inactive) | 18%
12 | C=C(C)CNC(=S)NNC(=O)CCn1c2cc(Cl)ccc2c2ccc(Cl)cc21 | 18% (inactive) | 20%
13 | Cc1nc(-c2ccc(O)c(O)c2)cs1 | 31% (inactive) | 4%
14 | Cc1ccc(C(=O)CSC2=C(C#N)C(c3ccco3)CC(=O)N2)c(C)c1 (stereo not given) | 54% (inactive) | 14%
15 | Cc1oc2c(C)c(O)ccc2c(=O)c1N1C(=O)c2ccccc2C1=O | 16% (inactive) | 18%
16 | O=C(CSc1nc2c(cnn2-c2ccccc2)c(=O)[nH]1)c1ccc(Cl)cc1 | 39% (inactive) | 34%
17 | CCN(CC)c1ccc(-c2nn3c(-c4ccccc4OC)nnc3s2)cc1 | 32% (inactive) | 24%
18 | O=C(Nc1nc(-c2nc3ccccc3s2)cs1)C1COc2ccccc2O1 (stereo not given) | 19% (inactive) | 2%

Row | SMILES | inhibition (at 10 µM) | inhibition [1]
19 | Cc1cccn2c(=O)c3cc(C(=O)O)n(C)c3nc12 | 60% (inactive) | 11%
20 | COc1ccc(-c2ccc(=O)[nH]n2)cc1 | 0% (inactive) | 16%
21 | COc1ccccc1-c1nnc2sc(-c3cnccn3)nn12 | 40% (inactive) | 17%
22 | O=C(NCc1ccco1)c1cc2c(s1)CSC2 | 32% (inactive) | 12%
23 | COc1ccccc1N1CCN(C(=O)c2cc3c(s2)CCC3)CC1 | 22% (inactive) | 4%
24 | Cc1ccccc1Nc1nnc(SCC(=O)NC(=O)NCc2ccco2)s1 | 0% (active) | 67%
25 | COc1ccc(-c2nn(-c3ccccc3)cc2/C=C2/SC(=S)N(Cc3ccco3)C2=O)c(C)c1 | 57% (inactive) | 23%
26 | COC(=O)c1ccc2c(=O)n(CCCCCC(=O)NCc3ccc4c(c3)OCO4)c(=O)[nH]c2c1 | 68% (inactive) | 20%
27 | CC1(N2CCOCC2)CC2(O)C(=[N+]1[O-])CCc1nonc12 (stereo not given) | 49% (inactive) | 62%
28 | NC(=O)c1c(NC(=O)c2cccs2)sc2c1CCCCCC2 | 54% (inactive) | 42%
29 | CCc1oc2ccccc2c1C(=O)c1cc(Br)c(O)c(Br)c1 | 45% (inactive) | 9%
30 | c1coc(-c2nnc3sc(Cc4cccs4)nn23)c1 | 5% (inactive) | 53%
31 | Cc1ccc(OCc2ccoc2C(=O)O)cc1C | 0% (inactive) | 8%
32 | Nc1ccc2oc(-c3ccccc3Cl)cc(=O)c2c1O | 25% (inactive) | 26%
33 | COc1ccc(N2C(=O)c3ccccc3NC2c2ccc(OC)c(COc3ccccn3)c2)cc1 (stereo not given) | 40% (inactive) | 9%
34 | O=C(Cc1coc2cc3c(cc12)CCC3)OCc1cc(=O)n2c(n1)sc1ccccc12 | 56% (inactive) | 14%
35 | CN=c1scc(C)n1/N=C/c1ccc(O)cc1O | 58% (inactive) | 6%
